TcdB GH inh: TcdB glycohydrolase inhibitors, primary screen, biochemical, single point, plate reader | inhibition, % at 9.99 µM | Toxin B (Clostridioides difficile), P18177 | AID 652162, 2013 | TcdB glycohydrolase enzymatic assay | hit rate 0.24% among 350,000; in the data active = inhibition above about 10%
BH1578 lux ind: inducers of Vibrio cholerae quorum light production without autoinducers, primary screen, BH1578 luxS cqsA deficient, single point; V. cholerae BH1578 lux reporter, luminescence, 6 h; activation, % at 18.7 µM; hit rate 0.16% among 350,000; AID 588436, 2011; in the data active = activation mostly above about 9.7%, no sharp cut-off
BioA inh: M. tuberculosis BioA enzyme inhibitors, primary screen, biochemical, plate reader, single point, HTS; 7,8-diaminopelargonic acid synthase BioA (Mycobacterium tuberculosis); purified M. tuberculosis BioA enzyme; inhibition, % at 9.99 µM; hit rate 0.096% among 360,000; AID 602481, 2012; in the data active = inhibition above about 40%
VHR inh abs: VHR1 phosphatase inhibitors, primary screen, biochemical, absorbance, uHTS; Dual specificity protein phosphatase 3 (Homo sapiens), P51452; recombinant VHR phosphatase, pNPP absorbance; inhibition, % at 13.3 µM; hit rate 0.52% among 290,000; AID 1654, 2009; in the data active = inhibition above about 50%
PfHsp40 rescue: rescue of yeast from PfHsp40 toxicity, primary screen, S. cerevisiae, ATP luminescence; S. cerevisiae expressing PfHsp40, growth rescue; hit rate 0.68% among 340,000; growth rescue, % at 12.5 µM; in the data active = growth rescue above about 28%, passing the limit was not always enough;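 also: yeast W303a lacking pdr1 and pdr3 grown in galactose medium; growth measured after three days at 30 °C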
Yp Topo-I inh: Yersinia pestis topoisomerase I inhibitors, primary screen, biochemical, cleavage product accumulation, plate reader, single point. AID 504884, 2011. activity, % at 10 µM. Y. pestis Topo-I cleavage product accumulation. hit rate 0.064% among 360,000. DNA topoisomerase I (Yersinia pestis CO92); in the data active = activity above about 50%, passing the limit was not always enough
* = called active by the depositor; i = inactive; x = not tested or not shown. Hits are enriched below; roughly 1.2% of the tested compounds scored in any of these assays.

SMILES	TcdB GH inh	BH1578 lux ind	BioA inh	VHR inh abs	PfHsp40 rescue	Yp Topo-I inh
CC(C)(C)Nc1nc(N2CCCC2)nc(N2CCCC2)n1	x	17*	0	28	0	8
CN1CCN(C(=O)c2cc3ccccc3[nH]2)CC1	0	0	-1	-16	5	-2
CC1=Cc2ccccc2C(C#N)N1C(=O)c1ccccc1 (stereo not drawn)	-2	8	0	20	0	-10
CC(C)[C@H]1C=C(C(=O)O)O[C@@H](OCc2ccc(CO)cc2)C1	0	i	-1	4	-1	3
CC(C)CN(C(=O)COC(=O)c1c2c(nc3ccccc13)CCC2)c1c(N)n(Cc2ccccc2)c(=O)[nH]c1=O	1	i	0	16	-1	60*
CS(=O)(=O)Nc1ccccc1Oc1ccccc1	x	i	-3	4	-1	1
CCCc1cc(=O)oc2c(CNc3ccc(OCC)cc3)c(O)ccc12	2	-1	0	-3	48*	0
CCOC(=O)c1cc(OC(=O)c2cccc([N+](=O)[O-])c2)n(-c2ccccc2)n1	x	0	0	23	22	39
O=C(N/N=C/c1coc2ccccc2c1=O)c1ccccc1	-2	0	-2	19	0	3
O=C(O)CCCC(=O)Nc1ccc(OCc2nc3ccccc3s2)cc1	0	-2	-1	57*	0	6
CN1CCN(C(=O)c2ccc3c(c2)N(Cc2cccc(Cl)c2)C(=O)c2ccccc2S3(=O)=O)CC1	0	0	-1	-10	-1	15
O=C(CCS(=O)(=O)c1ccccc1)Nc1ccccc1N1CCOCC1	0	-2	x	4	-1	7
Cc1ccc(NCCN(C)C)c2c(=O)c3cc(O)ccc3sc12	21*	i	x	x	0	-46
CCCn1c(=O)c(C(=O)NCc2ccc(OC)c(OC)c2)c(O)c2ccccc21	x	i	-1	-13	334*	49
O=C(OCc1ccccc1)N1CCC2CC1c1c(Cl)cccc12 (stereo not drawn)	1	1	2	x	32*	59*
N#CC(c1ccc(Cl)nn1)c1ccc(Cl)cc1Cl (stereo not drawn)	x	i	1	38	2	-3
O=C1c2ccccc2C(=O)c2c1ccc(O)c2O	1	0	-2	x	17	-7
C/C=C/c1ccc2c(c1)O[C@@H](CN(C)C(=O)c1ccc(F)cc1)[C@@H](C)CN([C@@H](C)CO)S2(=O)=O	1	x	8	x	x	x
COC(=O)C1CCN(C2CC(=O)N(c3cc(C)cc(C)c3)C2=O)CC1 (stereo not drawn)	0	0	x	4	45*	12
O=C(NCc1ccccc1)C1Cc2c(-c3cccc(F)c3)ccnc2O1 (stereo not drawn)	11*	0	2	x	x	8
COc1ccc(CC(=O)OCC(=O)N2c3ccccc3CC2C)cc1OC (stereo not drawn)	0	-1	0	x	x	5
COc1ccc(S(=O)(=O)NC2CC(C)(C)NC(C)(C)C2)c(C)c1C	x	x	x	-22	x	x
Cc1ccc2sc(NNC(=O)C3COc4ccccc4O3)nc2c1C (stereo not drawn)	1	x	2	4	-1	2
Cc1cc(O)c2c(c1)C(=O)C13C(=C2O)C(=O)[C@H]2[C@@H](O)[C@@H]1[C@H]1[C@H](O)[C@@H]3C(=O)C3=C(O)c4c(O)cc(C)cc4C(=O)C312 (stereo partly drawn)	x	-1	0	x	282*	403*
CCn1cc(/C=N\NC(=O)c2ccc3c(c2)c(C)c(C)n3Cc2ccccc2)c(C)n1	x	i	0	-9	72*	27
SMILES	TcdB GH inh	BH1578 lux ind	BioA inh	VHR inh abs	PfHsp40 rescue	Yp Topo-I inh
O=S(=O)(Nc1nc2ccccc2nc1N1CCN(c2ccccn2)CC1)c1ccc(Cl)cc1	x	3	4	-4	142*	9
O=C(N[C@@H](Cc1ccccc1)C(=O)N[C@@H](Cc1ccccc1)C(=O)O)OCc1ccccc1	1	-1	-1	x	-1	-8
CC(=O)NC(Cc1ccccc1)C(=O)Oc1ccc2ccccc2c1 (stereo not drawn)	10*	-1	-1	x	0	13
CC(C)(C)OC(=O)NCCCCCc1nnc(SCc2ccccc2)o1	1	i	1	-21	0	57*
Cc1ccc(NC(=O)CN(C)c2ccc(S(=O)(=O)N3CCCC3)cn2)cc1	1	0	-3	4	-1	-6
O=C(CCO)c1ccc(O)cc1	1	-1	-1	26	13	2
CCOC(=O)N1CCN(Cc2c(F)cccc2Cl)CC1	x	0	-2	51*	0	5
CCCn1c(C(CO)Nc2nc(C)cs2)nc2ccccc21 (stereo not drawn)	1	-1	-4	59*	2	-3
CCCCCCn1c(C(C)NC(=O)c2ccco2)nc2ccccc21 (stereo not drawn)	x	-1	1	54*	0	18
Nc1c(C(=O)Nc2ccc(S(=O)(=O)N3CCCC3)cc2)sc2nc3ccc(OC(F)(F)F)cc3cc12	x	-1	-8	-10	1	-1
O=C(CNc1cccc(Cl)c1)c1ccc(Br)cc1	1	0	1	51*	-1	-16
C[C@@H]1CCCCO[C@@H](CN(C)Cc2ccccc2)[C@@H](C)CN([C@@H](C)CO)C(=O)c2cc(N(C)C)ccc2O1	-6	x	20	x	x	x
O=C(CCCn1c(=S)[nH]c2ccccc2c1=O)N1CCN(c2cccc(Cl)c2)CC1	x	0	0	10	-1	37
O=C(O)/C(=C\c1cn(-c2ccccc2)nc1-c1cccnc1)NC(=O)c1ccccc1	1	0	-1	20	-1	-1
Cc1cc(/C=C(\C#N)C(=O)N2CCCCC2)cc(C)c1O	12*	-5	0	58*	0	9
O=C(NC1CCN(S(=O)(=O)c2ccc(F)cc2)CC1)c1ccc(F)cc1	0	0	-1	56*	0	8
Cc1ccc(-c2cc(C(=O)Nc3ccc(S(=O)(=O)Nc4onc(C)c4C)cc3)c3ccccc3n2)cc1	2	i	x	54*	-1	17
O=C(Nc1ccc(Cl)cc1)c1nc[nH]c1C(=O)NCCN(CCNC(=O)c1[nH]cnc1C(=O)Nc1ccc(Cl)cc1)CCNC(=O)c1[nH]cnc1C(=O)Nc1ccc(Cl)cc1	x	i	-2	x	-2	64*
Cc1cc(C(=O)NCc2ccccc2F)cs1	x	i	2	13	-1	1
Nc1ccn(C2CCCO2)c(=O)n1 (stereo not drawn)	1	i	-1	x	-1	12
CC(Oc1ccccc1)C(=O)NC1CCSc2ccccc21 (stereo not drawn)	-2	0	-2	x	0	3
COc1ccc(C#Cc2ccc3c(c2)[C@H]2[C@H](CCN2C(=O)C2CC2)[C@H](CO)N3)cc1	0	x	-5	x	x	x

High-throughput results from PubChem.
